Results published in PMC12136788.
Over roughly 24,000 sequences, “enrichment r” has its median near 0.99; the highest 2% begin near 3.7. The sample as a whole holds a higher share of the highest values than the screen did.

B1: chr11:100882373:100882374:+_ENSMUSG00000019302_ENSMUST00000044721|mus_mus|mus_mus_mus_hu_True|28_28 (ssRNA)
RNA: GGGAGUUCUACAGUCCGACGAUCUUCCUGGUUUGUGUUGAUUUCCUUCAGUUCAUUUUCAAUCUUCUCAAAAUUGGCCUCUAAGUCAAUCAUGUCCCGGGGGAAGGGCACCUCUGGGUUUUCACCGGUGUCCAUAAUCGGAAUCAACAGAGGAUUGAGCAUCA
B2: chr1:88750987:88750988:+_ENSMUSG00000053333_ENSMUST00000065694|mus_mus|motif|central (ssRNA)
RNA: GGGAGUUCUACAGUCCGACGAUCUGAUAAGCCUCUUGUGUCCUGUGGUAUGGGGGUGUUCUCAUCUUUCAUAACUGGAGUACGGGAAUCUUCUUUUCCUCUGUCAGGAGUAGAGAUUGACAAUUUCUUAACACCAUCAACCAGCAACAGAGGAUUGAGCAUCA
B3: chr1:225611761:225611762:-_ENSG00000143815_ENST00000272163|hu_mus|hu_hu_hu_mus_True|8_108 (ssRNA)
RNA: GGGAGUUCUACAGUCCGACGAUCCCAGGCCAUCGACCUCUGACCACUUCACCCUCAACAAACUUCCUACUUGGCAUUUUCUAAAAUUAGUCUGGCCGCGCUCCGGCGGGAACUCCAGCCACUCCAGGGAGAAUAGUAGCAGCCCAACAGAGGAUUGAGCAUCA
B4: chr1:180971808:180971809:-_ENSG00000135823_ENST00000258301|hu_mus|FALSE|FALSE (ssRNA)
RNA: GGGAGUUCUACAGUCCGACGAUCUUUUCUUAUGCUCAAUUCAGUUGCAUCCAAGUUGAAUUUUCUAGGAUUUGCUUCAACUAUGCUGAUGGUUUCAUCGAGGUCCUCCAGAUCCCACUCUAUGCUGCGGAGAUUGUUCCUCAGCAACAGAGGAUUGAGCAUCA
B5: 5721493_5721695_819_3pUTR_ENSMUSG00000024937_ENSMUST00000075606|mouse|control|control (ssRNA)
RNA: GGGAGUUCUACAGUCCGACGAUCCUCCUCAUCACUCUCAGCAAAGUCAUCCAGGUUUCCCACGUCACUAGGCUUCACACUCAUGAGGCUGGCCAGACUCUGCAUGUCAUCAUCCGUGGCACGGCCUUCUCGCAGCAGCACCCCCAACAGAGGAUUGAGCAUCA
B6: chr1:178664722:178664723:-_ENSMUSG00000057335_ENSMUST00000057037|mus_mus|motif|central (ssRNA)
RNA: GGGAGUUCUACAGUCCGACGAUCAGUCGUUGUUGCUGUCUUGCAGGGUCCUUACAAAUGUGUAAGACUGACAAAGGGUUACGGUGGACCUACAGGGAAACACAGAAGCAAUUCAAUGACUGGGAGUGCAACUAUCAACUACUCCAACAGAGGAUUGAGCAUCA
B7: chr4:148551591:148551592:-_ENSMUSG00000063077_ENSMUST00000060537|mus_hu|mus_mus_mus_hu_False|28_68 (ssRNA)
RNA: GGGAGUUCUACAGUCCGACGAUCACCUGACAAAAUUAAAUAUCCCUGUAAAUUAGACAAUAAGCAGCAGGUAACAAAGUCUUUGCUUUGGAAUAUGUGCCAGGAAAAAUCAUGUUUUUUUUAGAUCUCAAGAGACAGUUCACACAACAGAGGAUUGAGCAUCA
B8: chr2:49626764:49626765:+_ENSMUSG00000026764_ENSMUST00000028102|mus_hu|FALSE|FALSE (ssRNA)
RNA: GGGAGUUCUACAGUCCGACGAUCGCACACAUCUGUACACACAGAAACUCUACACAGCUCAAAAGACCUGAAACUGGUGUACUGCAGAUGGCUGGAGUAAGCAAGUAUAAAAAAAAAAUGGAAACUGUAGGGGGGGAAAAAUAACAACAGAGGAUUGAGCAUCA
B9: chr19:8913615:8913616:-_ENSMUSG00000071658_ENSMUST00000096259|mus_hu|mus_mus_mus_hu_False|1_38 (ssRNA)
RNA: GGGAGUUCUACAGUCCGACGAUCAGGGUACCAAAACCUUCUGCCUGAAAUGGGUGCCCCACCCAGUAGGGAGUUGCAGCUGAAAGUAUCUGAUGCACUGACAGUUACUAUACGAAAGGAGGCCCCUGGGGAGGGCCCGAGAUCCAACAGAGGAUUGAGCAUCA
B10: chr10:112657927:112657928:+_ENSG00000150593_ENST00000280154|hu_mus|FALSE|FALSE (ssRNA)
RNA: GGGAGUUCUACAGUCCGACGAUCAAAAAAAAAAAAAAAAAAAAAAACAAUAACAAAAACAAAAGGAAAAGAAAACCUGUACUGACAACUCUUACAGUUGAGAUCUGUUCUUGGUAACACCUAAGACUGUAAGAGUUGCUGUGCCAACAGAGGAUUGAGCAUCA
B11: chr13:55803104:55803105:+_ENSMUSG00000045767_ENSMUST00000057844|mus_hu|FALSE|FALSE (ssRNA)
RNA: GGGAGUUCUACAGUCCGACGAUCGCACAGCACCAGUAAGUAGAUGUGCUGGAGGGUAGAGGAAGAGGAAUGAAUGUACGAAAGGCAGGGGAGAAAGGGAAGGGUAUGUAUAACAAAAUAAGGAAGGAAAAUAAACUGAAAGGGCAACAGAGGAUUGAGCAUCA
B12: chr1:58468927:58468928:-_ENSMUSG00000026034_ENSMUST00000148330|mus_mus|mus_mus_mus_hu_False|18_48 (ssRNA)
RNA: GGGAGUUCUACAGUCCGACGAUCAAUUACUGAAAAAGAUGUUCAUUACCUUAGCUAUGUACUUAAUGAACCAAAUUACCCAAACAACAUAAAAUGUGCAAUAUAAAAAUGUUAAGAAAAUAACUUACUGUACAAAAUAACUUACAACAGAGGAUUGAGCAUCA
B13: chr17:57746147:57746148:+_ENSG00000141367_ENST00000269122|hu_hu|FALSE|FALSE (ssRNA)
RNA: GGGAGUUCUACAGUCCGACGAUCUUGCCCAGUCUUGCAAGCUGCCUGAAUAUAUUUAAAGUGCACAUCUGGGUCCUGGCUAAAGUUAACAAUGGAUCCCAGAAAAUAAAAGAGACCUUCAAAACUCUUGAAAGAUUCAAAAAGCAACAGAGGAUUGAGCAUCA
B14: chr8:81717444:81717445:+_ENSMUSG00000071064_ENSMUST00000098614|mus_mus|FALSE|FALSE (ssRNA)
RNA: GGGAGUUCUACAGUCCGACGAUCUAAUGUACACAAACCUUGACAGUAUGAGCGUCUGAACAUAAUAUGAGGAGUUAAAAAAAAAGAAAGAAAGAAAGAAAGAAAGAAAGAGAGAGAGAAAGAAAAGAAAGGACAGGAGAGAGACAACAGAGGAUUGAGCAUCA
B15: chr2:47387792:47387793:-_ENSG00000143933_ENST00000272298|hu_hu|motif|central (ssRNA)
RNA: GGGAGUUCUACAGUCCGACGAUCUUAGGACAAUGACAGUAAGAUAAGGGAAGAAAACAUGGAGGAAUGAAGUCCGGAUUACGGUACAUGCAUAUUUUUUUGACAGUAGGGAGAAACCUUUUACAGAUAAGUUACAAACAAAGACAACAGAGGAUUGAGCAUCA
B16: chr19:8913615:8913616:-_ENSMUSG00000071658_ENSMUST00000096259|mus_hu|mus_mus_mus_hu_False|98_108 (ssRNA)
RNA: GGGAGUUCUACAGUCCGACGAUCAGGGGGGCACCAAACCCUGCCUCAAAUGGGUGCCCCACCCAGUAGGGAGUUGCAGCUGAAAGUAUCUGAUGCAGAAGCAGUGACUAUACGAAAGGAGGCCCCUGGGGAGGGCCAGGCCAGCAACAGAGGAUUGAGCAUCA
B17: chr10:33214929:33214930:-_ENSG00000150093_ENST00000302278|hu_hu|hu_hu_hu_mus_True|18_78 (ssRNA)
RNA: GGGAGUUCUACAGUCCGACGAUCAACAAGUUCAUUGAAAAACUCUCCUCUGUCAGUAAGACUGAGCACAUUUUUGUAGCUAAAUGGGCUGGUGCAGUUUUGUUCACUUGUACAAGGGUUCCUGAGCUUUGCUGGGGUUGUGCUCAACAGAGGAUUGAGCAUCA

molecular target: T1, UNK ZnF1-3 (human, UniProt Q9C0B0 31-174); assay: nsRBNS (natural sequence RNA bind-n-seq); RBNS binding buffer (assumed for nsRBNS): 25 mM Tris pH 7.5, 150 mM KCl, 3 mM MgCl2, 0.01% Triton X-100, 500 ug/ml BSA, 20 U/ml SUPERase-In, 4 C; UNK is unkempt and MSI1 is Musashi-1; names of the RNAs are library labels; protein concentration not given here; high values mean tight binding
T1 sequence: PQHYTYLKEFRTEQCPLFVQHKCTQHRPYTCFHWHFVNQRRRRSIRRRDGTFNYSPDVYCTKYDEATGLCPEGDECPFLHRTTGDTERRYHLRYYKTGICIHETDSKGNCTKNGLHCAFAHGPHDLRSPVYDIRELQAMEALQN

Binder | binding signal [enrichment R]
B1 | 0.609
B2 | 0.776
B3 | 1.34
B4 | 0.284
B5 | 0.928
B6 | 1.23
B7 | 1.18
B8 | 9.96
B9 | 1.39
B10 | 8.87
B11 | 5.32
B12 | 0.974
B13 | 2.24
B14 | 4.04
B15 | 1.89
B16 | 1.63
B17 | 1.36
